Assay results taken from PubChem BioAssay.
Records with an inconclusive call do not appear. Active and inactive are the calls of the source.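 How the source made its calls, unless noted: active means inhibition above 54%, about 3 SD of non-fluorescent compounds; inactive means the rest.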

Tests used:
[1] = rapamycin-like changes in RPL19A-GFP expression – cell-based, S. cerevisiae, multiplex flow cytometry, primary screen (AID 1862; in the data active means percent of DMSO control GFP below about 86%;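 further: lower values mimic rapamycin by blocking the RPL19A rise seen in DMSO cells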); conditions: S. cerevisiae RPL19A-GFP strain, flow cytometry fluorescence, 3 h; at 10 µM; stronger effect = lower value
[2] = TOR pathway GLN3 branch reporter MEP2-GFP changes – S. cerevisiae, multiplex flow cytometry, primary screen (AID 1867;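 active means GFP response, as percent of the DMSO control, above the screen-wide mean plus 3 SD, about 139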;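 further: median GFP channel fluorescence of barcode-gated MEP2-GFP cells measured by flow cytometry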); conditions: S. cerevisiae MEP2-GFP strain, 3 h, at 10 µM, stronger effect = higher value, 100% means same as DMSO wells
[3] = TOR pathway RTG branch CIT2 reporter changes – S. cerevisiae, GFP fusion, multiplex flow cytometry, primary screen (AID 1870;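 active means percent response above a set limit, the screen-wide mean plus 3 SD, cut at about 130% in these data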;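 further: barcoded CIT2-GFP strain pooled with four other GFP strains with rapamycin as positive control; median GFP fluorescence per well over plate mean of DMSO wells so 100% = DMSO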); conditions: S. cerevisiae CIT2-GFP expression, 3 h, at 10 µM, stronger effect = higher value
[4] = TOR pathway LAP4-GFP level changes – S. cerevisiae, multiplex flow cytometry, primary screen (AID 1873;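 active means GFP signal, as percent of the solvent control, above the screen mean plus 3 SD, about 149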); conditions: S. cerevisiae LAP4-GFP expression, 3 h, at 10 µM, stronger effect = higher value
[5] = yeast AGP1-GFP level changes, GLN3 branch – cell-based, multiplex flow cytometry, S. cerevisiae, primary screen (AID 1887;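 active means GFP signal above the screen-wide mean plus 3 SD, that is over about 124.5% of the solvent control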;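 further: AGP1-GFP fusion strain of S. cerevisiae within a five-strain barcoded multiplex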); conditions: 3 h, at 10 µM, stronger effect = higher value
[6] = reduced mouse 2C T cell binding to pMHC/ICAM-1 vesicles – MLPCN validation set, flow cytometry, LFA-1/ICAM-1 modulator project, pilot screen (AID 2523;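 active means response below a set limit, under 55% cells CD8-positive and vesicle-bound, and CD8 cells' 90th-percentile brightness under 279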;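 on vesicle binding response: mean PE anti-B7-1 fluorescence of CD8+ cells relative to row control; 100% = QL9-loaded vesicles with DMSO vehicle in the same plate row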); conditions: 2C mouse CD8+ T cells, at 7 µM, stronger effect = lower value; double positive events: measured here: CD8+/vesicle+ event percentage
[7] = biological target: Integrin beta-1 (Homo sapiens) + Integrin alpha-4 (Homo sapiens) (UniProt P13612+P05556); assay: alpha4beta1 integrin LIBS antibody binding reduction – U937 cells, HUTS-21 mAb, flow cytometry, validation set, VLA-4 allosteric modulator project, pilot screen (AID 2674;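 active means inhibition above 50%, about 3 SD of the validation set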;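 further: antibody binding induced by the VLA-4 ligand LDV present at three times its Kd; 0% = LDV ligand with antibody and no compound and 100% = antibody without LDV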); conditions: HUTS-21 LIBS mAb binding, at 6.7 µM, stronger effect = higher value, binding induced by LDV ligand
Chain of Integrin beta-1 (Homo sapiens) + Integrin alpha-4 (Homo sapiens) (P05556 whole entry, looked up): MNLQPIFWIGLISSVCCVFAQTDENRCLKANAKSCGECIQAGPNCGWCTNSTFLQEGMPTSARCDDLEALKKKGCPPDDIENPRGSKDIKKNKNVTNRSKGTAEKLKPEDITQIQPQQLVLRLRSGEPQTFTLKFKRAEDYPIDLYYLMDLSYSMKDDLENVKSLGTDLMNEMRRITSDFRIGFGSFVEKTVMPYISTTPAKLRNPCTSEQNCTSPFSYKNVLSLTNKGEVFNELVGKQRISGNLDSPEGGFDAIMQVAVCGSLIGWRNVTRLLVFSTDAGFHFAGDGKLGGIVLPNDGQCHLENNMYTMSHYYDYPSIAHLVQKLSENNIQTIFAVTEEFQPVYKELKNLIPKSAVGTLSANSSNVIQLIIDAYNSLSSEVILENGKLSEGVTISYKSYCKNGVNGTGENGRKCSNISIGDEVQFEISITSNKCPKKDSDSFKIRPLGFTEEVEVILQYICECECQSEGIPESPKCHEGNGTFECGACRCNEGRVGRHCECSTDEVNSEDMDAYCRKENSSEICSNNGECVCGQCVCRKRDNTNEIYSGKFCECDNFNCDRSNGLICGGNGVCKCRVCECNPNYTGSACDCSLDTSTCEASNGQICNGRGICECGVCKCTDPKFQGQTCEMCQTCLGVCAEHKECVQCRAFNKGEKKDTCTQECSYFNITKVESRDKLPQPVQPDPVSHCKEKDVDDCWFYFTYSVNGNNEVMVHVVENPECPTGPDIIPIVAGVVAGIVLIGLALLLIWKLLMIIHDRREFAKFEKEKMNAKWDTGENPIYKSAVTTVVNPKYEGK
Chain of Integrin beta-1 (Homo sapiens) + Integrin alpha-4 (Homo sapiens) (P13612 whole entry, looked up): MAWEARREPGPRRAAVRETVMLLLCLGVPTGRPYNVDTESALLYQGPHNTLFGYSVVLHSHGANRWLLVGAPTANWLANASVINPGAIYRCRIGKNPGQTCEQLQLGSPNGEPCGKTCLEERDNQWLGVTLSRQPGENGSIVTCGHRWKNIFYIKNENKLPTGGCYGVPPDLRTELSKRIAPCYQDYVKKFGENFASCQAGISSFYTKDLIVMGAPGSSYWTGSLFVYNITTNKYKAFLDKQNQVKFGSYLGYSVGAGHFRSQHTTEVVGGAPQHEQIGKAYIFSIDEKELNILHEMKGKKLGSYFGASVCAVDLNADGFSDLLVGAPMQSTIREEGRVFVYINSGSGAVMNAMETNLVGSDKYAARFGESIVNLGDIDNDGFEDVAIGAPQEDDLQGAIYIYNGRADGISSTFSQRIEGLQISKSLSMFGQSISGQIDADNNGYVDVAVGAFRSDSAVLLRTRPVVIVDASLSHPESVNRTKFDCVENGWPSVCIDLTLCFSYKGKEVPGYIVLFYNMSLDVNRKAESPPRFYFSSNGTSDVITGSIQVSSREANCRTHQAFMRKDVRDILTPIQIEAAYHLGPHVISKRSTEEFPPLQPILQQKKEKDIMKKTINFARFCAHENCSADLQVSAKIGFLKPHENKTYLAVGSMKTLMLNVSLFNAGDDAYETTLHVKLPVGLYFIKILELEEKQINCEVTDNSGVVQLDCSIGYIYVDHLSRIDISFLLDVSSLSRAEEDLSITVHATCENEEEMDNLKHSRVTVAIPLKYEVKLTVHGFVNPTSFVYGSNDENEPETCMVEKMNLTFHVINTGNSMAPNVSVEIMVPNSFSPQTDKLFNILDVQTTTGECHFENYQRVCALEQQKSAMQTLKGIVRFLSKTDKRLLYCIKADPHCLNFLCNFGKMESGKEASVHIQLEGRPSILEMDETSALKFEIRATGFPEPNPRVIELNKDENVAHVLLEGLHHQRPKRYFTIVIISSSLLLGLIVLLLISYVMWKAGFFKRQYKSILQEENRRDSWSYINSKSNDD

[8] = calorie-restriction mimetic ROS inhibitors, yeast – validation compound set, pilot screen (AID 2706;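 active means superoxide response below 65% of plate, a cut near 3 SD across the whole screen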;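 further: yeast exposed to compound for one week at 30 degrees C before staining; 100% = mean of all compound wells on the same plate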); conditions: S. cerevisiae aging, superoxide DHE fluorescence; at 10 µM; stronger effect = lower value
[9] = biological target: Beta-adrenergic receptor kinase 1 (Homo sapiens) (UniProt P25098); assay: GRK2 binders displacing RNA aptamer, biochemical, validation, human GRK2, bead flow cytometry (AID 488806;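 active means aptamer binding inhibition above 30%, about 3 SD of noise from non-fluorescent compounds; inactive means inhibition at or below 30%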); conditions: bead-bound GRK2, FAM-aptamer displacement, at 10 µM, stronger effect = higher value
Chain of Beta-adrenergic receptor kinase 1 (Homo sapiens) (P25098 whole entry, looked up): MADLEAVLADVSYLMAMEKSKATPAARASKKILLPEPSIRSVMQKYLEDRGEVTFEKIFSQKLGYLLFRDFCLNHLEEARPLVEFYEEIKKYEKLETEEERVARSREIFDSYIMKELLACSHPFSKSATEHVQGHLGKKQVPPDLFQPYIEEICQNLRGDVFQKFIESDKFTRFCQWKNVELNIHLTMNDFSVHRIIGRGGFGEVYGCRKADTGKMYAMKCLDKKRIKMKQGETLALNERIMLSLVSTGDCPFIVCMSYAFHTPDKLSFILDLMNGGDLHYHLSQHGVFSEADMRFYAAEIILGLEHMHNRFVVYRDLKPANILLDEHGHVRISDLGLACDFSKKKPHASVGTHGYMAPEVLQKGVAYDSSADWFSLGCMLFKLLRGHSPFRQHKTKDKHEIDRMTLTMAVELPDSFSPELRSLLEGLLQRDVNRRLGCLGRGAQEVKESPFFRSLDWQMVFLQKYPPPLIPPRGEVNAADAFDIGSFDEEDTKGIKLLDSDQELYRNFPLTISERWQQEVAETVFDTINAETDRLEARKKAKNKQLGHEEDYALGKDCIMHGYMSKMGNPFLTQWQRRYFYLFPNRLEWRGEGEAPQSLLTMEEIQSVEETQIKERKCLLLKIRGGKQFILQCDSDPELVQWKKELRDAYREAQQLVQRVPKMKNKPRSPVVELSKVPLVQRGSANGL

[10] = biological target: Beta-2 adrenergic receptor (Homo sapiens) (UniProt P07550); assay: agonist-induced loss of surface beta2AR – cell-based, FAP fluorogen, flow cytometry, validation set, pilot screen (AID 504459;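 active means percent response above 42, roughly 3 SD of non-fluorescent test compounds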;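 further: agonist-driven loss of surface beta2AR via internalization measured by FAP dye flow cytometry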); conditions: Am2.2-beta2AR cells, at 10 µM, stronger effect = higher value
Chain of Beta-2 adrenergic receptor (Homo sapiens) (P07550 whole entry, looked up, the tested form may be a part): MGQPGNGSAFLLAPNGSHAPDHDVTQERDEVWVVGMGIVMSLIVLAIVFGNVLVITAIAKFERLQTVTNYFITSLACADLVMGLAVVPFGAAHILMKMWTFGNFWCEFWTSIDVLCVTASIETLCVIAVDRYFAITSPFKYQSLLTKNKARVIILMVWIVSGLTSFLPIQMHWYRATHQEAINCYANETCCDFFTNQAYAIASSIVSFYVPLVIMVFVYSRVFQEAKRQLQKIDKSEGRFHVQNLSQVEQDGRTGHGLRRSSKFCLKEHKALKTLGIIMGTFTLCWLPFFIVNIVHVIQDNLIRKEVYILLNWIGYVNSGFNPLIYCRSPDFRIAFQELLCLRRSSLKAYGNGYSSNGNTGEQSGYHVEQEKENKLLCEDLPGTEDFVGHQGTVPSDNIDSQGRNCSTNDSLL

[11] = biological target: AP-2 complex subunit beta (Homo sapiens) (UniProt P63010); assay: beta-arrestin/AP2 interaction blockers – biochemical, validation set, GST-AP2 beads, flow cytometry, pilot screen (AID 504541); conditions: FITC arrestin peptide, at 10 µM, stronger effect = higher value, AP2 beta2 appendage fragment, R879A mutant;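 further: AP2 carries R879A mutation and is captured from E. coli lysate; bead-bound FITC arrestin peptide fluorescence measuring arrestin peptide binding to AP2; 0% = DMSO wells and 100% = excess unlabeled arrestin peptide control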
Chain of AP-2 complex subunit beta (Homo sapiens) (P63010 whole entry, looked up, the tested form may be a part, one chain of several): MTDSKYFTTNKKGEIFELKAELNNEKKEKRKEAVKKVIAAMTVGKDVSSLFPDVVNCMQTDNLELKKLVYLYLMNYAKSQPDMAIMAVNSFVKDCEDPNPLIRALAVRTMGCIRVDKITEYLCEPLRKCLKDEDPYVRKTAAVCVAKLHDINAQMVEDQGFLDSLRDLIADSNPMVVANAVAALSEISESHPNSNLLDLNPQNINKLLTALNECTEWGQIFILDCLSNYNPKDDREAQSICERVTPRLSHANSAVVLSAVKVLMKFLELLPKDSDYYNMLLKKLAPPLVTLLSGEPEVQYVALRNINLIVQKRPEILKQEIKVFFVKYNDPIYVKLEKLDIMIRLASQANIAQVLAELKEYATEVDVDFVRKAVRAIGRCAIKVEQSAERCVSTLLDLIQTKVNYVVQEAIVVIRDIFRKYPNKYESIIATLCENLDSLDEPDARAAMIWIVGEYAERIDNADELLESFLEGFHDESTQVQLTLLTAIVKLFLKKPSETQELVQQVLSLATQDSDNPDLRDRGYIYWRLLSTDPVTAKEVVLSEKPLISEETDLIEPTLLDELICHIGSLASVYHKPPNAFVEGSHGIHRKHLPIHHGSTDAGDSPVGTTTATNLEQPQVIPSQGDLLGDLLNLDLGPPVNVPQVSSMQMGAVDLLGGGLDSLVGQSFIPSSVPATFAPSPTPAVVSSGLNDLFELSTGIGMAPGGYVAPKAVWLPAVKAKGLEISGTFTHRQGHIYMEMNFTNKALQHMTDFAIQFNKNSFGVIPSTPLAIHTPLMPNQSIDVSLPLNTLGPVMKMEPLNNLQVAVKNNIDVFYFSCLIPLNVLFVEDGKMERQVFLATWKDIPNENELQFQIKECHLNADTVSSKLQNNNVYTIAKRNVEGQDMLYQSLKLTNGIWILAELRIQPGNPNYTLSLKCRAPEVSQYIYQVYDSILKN

[12] = cytosolic pH regulators acting via V-ATPase – S. cerevisiae, pHLuorin, HTS validation (AID 504600; in the data active means response above about 15%;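 further: plate controls were DMSO for no effect and reference compound for full effect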); conditions: V-ATPase proton transport, at 10 µM, stronger effect = higher value
[13] = system: anti-desmoglein-3 scFv antibody binding to human DSG3; assay: blockers of pathogenic pemphigus antibody–desmoglein-3 binding – biochemical, validation compound set, bead-based, flow cytometry, pilot screen (AID 588368;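 active means binding below the plate cutoff, the plate median minus 3 SD, with a reading above zero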;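 further: signal is the median channel fluorescence of bead-bound GFP antibody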); conditions: Protein G beads, DSG3-Fc, scFv-GFP binding, at 10 µM, stronger effect = lower value
[14] = Nile Red efflux blockade in pump-expressing yeast – validation compound set, multiplex, phenotypic, pilot screen (AID 588506;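 active means efflux inhibition above 0.42, the validation set average plus 4 SD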;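 further: Nile Red retained in cells so higher fluorescence means more efflux inhibition; 0 = negative control wells and 1 = enniatin B 25 µM full block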); conditions: S. cerevisiae pump-expressing triplex, Nile Red efflux flow cytometry; at 10 µM; stronger effect = higher value; the pumps come from Candida albicans
[15] = biological target: ATP-binding cassette sub-family B member 6 (Homo sapiens) (UniProt Q9NP58); assay: blockers of ABCB6-driven porphyrin uptake – K562-ABCB6 cells, flow cytometry, validation set, pilot screen (AID 588550;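 active means inhibition above the screen-wide mean plus 3 SD, about 51%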;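 further: 0% = DMSO wells and 100% = benzethonium chloride 70 µM positive control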); conditions: K562-ABCB6 porphyrin accumulation, 1 h, at 10 µM, stronger effect = higher value
Chain of ATP-binding cassette sub-family B member 6 (Homo sapiens) (Q9NP58 whole entry, looked up): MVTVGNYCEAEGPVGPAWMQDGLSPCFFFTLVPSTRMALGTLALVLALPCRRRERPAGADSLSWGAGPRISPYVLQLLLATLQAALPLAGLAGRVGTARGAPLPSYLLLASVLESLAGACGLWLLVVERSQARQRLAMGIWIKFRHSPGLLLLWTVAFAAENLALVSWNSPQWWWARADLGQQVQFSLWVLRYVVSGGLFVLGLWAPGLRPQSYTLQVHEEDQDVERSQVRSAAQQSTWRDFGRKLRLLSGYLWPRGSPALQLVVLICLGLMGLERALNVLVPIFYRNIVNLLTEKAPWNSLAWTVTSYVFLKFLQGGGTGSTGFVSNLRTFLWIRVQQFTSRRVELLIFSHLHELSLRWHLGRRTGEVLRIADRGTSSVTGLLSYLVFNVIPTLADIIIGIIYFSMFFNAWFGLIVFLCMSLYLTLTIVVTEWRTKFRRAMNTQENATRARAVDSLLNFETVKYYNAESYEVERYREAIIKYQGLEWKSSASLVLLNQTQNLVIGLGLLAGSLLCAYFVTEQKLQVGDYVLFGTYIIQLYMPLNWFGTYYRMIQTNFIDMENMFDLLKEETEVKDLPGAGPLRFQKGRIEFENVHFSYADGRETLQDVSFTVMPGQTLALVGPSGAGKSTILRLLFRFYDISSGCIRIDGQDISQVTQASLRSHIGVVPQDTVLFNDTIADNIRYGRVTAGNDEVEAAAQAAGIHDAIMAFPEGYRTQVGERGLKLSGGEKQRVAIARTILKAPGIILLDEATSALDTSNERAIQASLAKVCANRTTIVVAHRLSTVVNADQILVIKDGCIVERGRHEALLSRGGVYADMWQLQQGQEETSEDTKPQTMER

[16] = AML differentiation inducers, ER-HoxA9 marrow cells – cell-based, GFP/MAC1 double positive, flow cytometry, validation set, primary screen (AID 588685;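 active means differentiation response of at least 50%, scaled between solvent and reference control, from cells with both markers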;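 further: compound exposure lasts four days before antibody staining and flow analysis; 0% = DMSO wells and 100% = 5 µM fulvestrant positive control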); conditions: stronger effect = higher value, normalized: vehicle 0, fulvestrant 100

Row | SMILES | percent of DMSO control GFP [1] | GFP response vs DMSO [2] | percent response of DMSO control [3] | GFP response vs DMSO [4] | GFP response, % of DMSO [5] | double positive events [6] | vesicle binding response [6] | inhibition [7] | superoxide response (% of plate) [8] | aptamer binding inhibition [9] | response [10] | inhibition [11] | response [12] | binding (% of control) [13] | efflux inhibition (fraction of control) [14] | inhibition [15] | differentiation response [16]
1 | COc1ccc2[nH]c3c(=O)n(/N=C/[C@H]4C(C)C=C(C)CC4C)c(=O)[nH]c3c2c1 (some centres not stated) | 99.9% (inactive) | 109% (inactive) | 92% (inactive) | 107% (inactive) | 102% (inactive) | 57.4% | 6260% (inactive) | 6.4% (inactive) | 95.3% (inactive) | 3% (inactive) | 5.28% (inactive) | 32.4% (inactive) | -6.18% (inactive) | 98.7% (inactive) | 0.22 (inactive) | 1% (inactive) | -28% (inactive)
2 | NS(=O)(=O)c1cc2c(cc1Cl)NC(C(Cl)Cl)NS2(=O)=O (configuration not stated) | 100% (inactive) | 101% (inactive) | 102% (inactive) | 108% (inactive) | 112% (inactive) | 63% | 132% (inactive) | 2.29% (inactive) | 92.7% (inactive) | 4% (inactive) | 23.7% (inactive) | -6.64% (inactive) | 2.72% (inactive) | 104% (inactive) | 0.21 (inactive) | 4% (inactive) | -9.91% (inactive)
3 | Fc1ccc(-n2cc(CNCCc3ccccn3)c(-c3ccccc3Cl)n2)cc1 | 106% (inactive) | 102% (inactive) | 97.7% (inactive) | 106% (inactive) | 107% (inactive) | 63.8% | 91.8% (inactive) | 15.9% (inactive) | 98.4% (inactive) | -3% (inactive) | -23.3% (inactive) | 1.4% (inactive) | -7.11% (inactive) | 110% (inactive) | -0.17 (inactive) | -2% (inactive) | -7.94% (inactive)
4 | c1ccc2[nH]c(-c3cscn3)nc2c1 | 97.6% (inactive) | 103% (inactive) | 97.7% (inactive) | 123% (inactive) | 111% (inactive) | 58.6% | 174% (inactive) | 2.29% (inactive) | 85.3% (inactive) | -2% (inactive) | -32% (inactive) | 5.36% (inactive) | 1.12% (inactive) | 108% (inactive) | 0 (inactive) | 0% (inactive) | -2.03% (inactive)
5 | O=C(O)/C=C/c1cnc[nH]1 | 104% (inactive) | 108% (inactive) | 106% (inactive) | 101% (inactive) | 112% (inactive) | 59.9% | 93.5% (inactive) | 2.93% (inactive) | 98.6% (inactive) | -2% (inactive) | -4.55% (inactive) | -0.6% (inactive) | -0.43% (inactive) | 103% (inactive) | 0.755 (active) | 10% (inactive) | -13.3% (inactive)
6 | c1cc(-c2ccncc2)ccn1 | 99.7% (inactive) | 95.2% (inactive) | 106% (inactive) | 108% (inactive) | 105% (inactive) | 58.3% | 239% (inactive) | 0.94% (inactive) | 117% (inactive) | 4% (inactive) | 8.34% (inactive) | 23.8% (inactive) | -5.09% (inactive) | 101% (inactive) | -0.28 (inactive) | 4% (inactive) | 79.2% (active)
7 | COc1ccc2cc(C(=O)Nc3ccc(S(N)(=O)=O)cc3)sc(=O)c2c1OC | 93.7% (inactive) | 110% (inactive) | 114% (inactive) | 79.8% (inactive) | 98.9% (inactive) | 57.9% | 258% (inactive) | 3.55% (inactive) | 101% (inactive) | -4% (inactive) | 19.2% (inactive) | -1.93% (inactive) | 0.97% (inactive) | 97.8% (inactive) | 0.19 (inactive) | 7% (inactive) | -9.01% (inactive)
8 | COc1cc(/C=C/C(=O)O)cc(S(=O)(=O)NCCCO)c1OC | 97.3% (inactive) | 98.5% (inactive) | 91% (inactive) | 116% (inactive) | 105% (inactive) | 59.6% | 157% (inactive) | 6.4% (inactive) | 95.1% (inactive) | 5% (inactive) | 8.94% (inactive) | -5.7% (inactive) | -0.12% (inactive) | 96.6% (inactive) | -0.13 (inactive) | 5% (inactive) | -15.2% (inactive)
9 | Cc1ccccc1NC(=O)c1c(C)cc(=O)oc1C | 106% (inactive) | 101% (inactive) | 113% (inactive) | 84.8% (inactive) | 99.2% (inactive) | 67.4% | 771% (inactive) | 5.77% (inactive) | 83.4% (inactive) | 4% (inactive) | -4.18% (inactive) | -11.4% (inactive) | 1.91% (inactive) | 92.7% (inactive) | -0.2 (inactive) | -3% (inactive) | -1.71% (inactive)
10 | COc1ccccc1Oc1c(C)oc2c(CN3CCN(CCO)CC3)c(O)ccc2c1=O | 104% (inactive) | 101% (inactive) | 109% (inactive) | 98% (inactive) | 104% (inactive) | 58.7% | 111% (inactive) | -11.8% (inactive) | 96.1% (inactive) | -1% (inactive) | 6.51% (inactive) | -2.65% (inactive) | 0.24% (inactive) | 103% (inactive) | -0.14 (inactive) | -1% (inactive) | 11.5% (inactive)
11 | COc1cc(OC)c2c(C)c(Cl)c(=O)oc2c1 | 102% (inactive) | 104% (inactive) | 105% (inactive) | 113% (inactive) | 99.1% (inactive) | 56.7% | 92.7% (inactive) | 2.66% (inactive) | 90.2% (inactive) | -3% (inactive) | -6.2% (inactive) | -8.58% (inactive) | 1.24% (inactive) | 100% (inactive) | -0.1 (inactive) | -9% (inactive) | 0.24% (inactive)
